Results taken from PubChem BioAssay (EPA / NIEHS).
Calls of active or inactive are those of the source. Rule for the calls: active = hit-call score of the fitted dose curve at least 0.9, where 1 is the maximum; inactive = score below 0.9.

Each compound was assayed on ATP-citrate lyase (ACLY), ACLY (gene 47) (assay: LTEA_HepaRG_ACLY: Life Technologies and Expression Analysis (LTEA) Assay for ATP-citrate lyase (ACLY) using HepaRG (AID 2283466)). Conditions: mRNA level, 48 h; actives raise or lower the signal.
Outline: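 Differentiated HepaRG cells exposed 48 h in serum-free induction medium to eight half-log concentrations up to 100 uM in 0.5% DMSO, duplicates. Transcript measured by Fluidigm TaqMan qRT-PCR, normalized to ACTB, GAPDH, POLR2A; bidirectional fit versus DMSO.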
In the case of `CCOC(=O)C(C)OC(=O)c1cc(Oc2ccc(C(F)(F)F)cc2Cl)ccc1[N+](=O)[O-]` (stereo unspecified), the AC50 is reported as 50 µM (active).
`COC(=O)N(C(=O)N1CO[C@@]2(C(=O)OC)Cc3cc(Cl)ccc3C2=N1)c1ccc(OC(F)(F)F)cc1` was tested, and the outcome was “inactive”.
`CC1(C)C(C=C(Cl)Cl)C1C(=O)OC(C#N)c1cccc(Oc2ccccc2)c1` (stereo unspecified) was tested, and the outcome was “inactive”.
In the case of `Cc1cc(C)nc(Nc2ccccc2)n1`, the outcome is reported as “inactive”.
For `O=c1n(Cl)c(=O)n(Cl)c(=O)n1Cl`, the outcome was “inactive”.
`CO/N=C(/C1=NOCCO1)c1ccccc1Oc1ncnc(Oc2ccccc2Cl)c1F` was tested, and the AC50 was 12.5 µM (active).
In the case of `COCC(=O)N(c1c(C)cccc1C)C(C)C(=O)OC` (stereo unspecified), the outcome is reported as “inactive”.
In the case of `C=CCOC(=O)C(C)(C)OC(=O)c1cc(-n2c(=O)cc(C(F)(F)F)n(C)c2=O)ccc1Cl`, the outcome is reported as “inactive”.
`COC(=O)c1c(C(F)F)nc(C(F)(F)F)c(C2=NCCS2)c1CC(C)C` was tested, and the outcome was “inactive”.
For `CN=C=S`, the outcome was “inactive”.
For `CC(C)NC(=O)N1CC(=O)N(c2cc(Cl)cc(Cl)c2)C1=O`, the outcome was “inactive”.
With `COc1cc(OC)nc(NC(=O)NS(=O)(=O)c2ncccc2OCC(F)(F)F)n1` the outcome was “inactive”.
In the case of `COP(=O)(OC)O/C(C)=C/C(=O)N(C)C`, the outcome is reported as “inactive”.
In the case of `CCOc1cc(C(C)(C)C)ccc1C1COC(c2c(F)cccc2F)=N1` (stereo unspecified), the outcome is reported as “inactive”.

Each compound was assayed on Peroxisomal acyl-coenzyme A oxidase 1 (ACOX1) gene, ACOX1 (gene 51) (assay: LTEA_HepaRG_ACOX1: Life Technologies and Expression Analysis (LTEA) Assay for Peroxisomal acyl-coenzyme A oxidase 1 (ACOX1) gene using HepaRG (AID 2283467)). Conditions: mRNA level, 48 h; actives raise or lower the signal.
Outline: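 HepaRG cells, plated 48 h then switched to serum-free induction medium, were exposed in duplicate for 48 h to 8-point half-log concentrations up to 100 uM in 0.5% DMSO. ACOX1 mRNA was measured by qRT-PCR, normalized to ACTB/GAPDH/POLR2A, and fitted bidirectionally versus DMSO.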
With `CNC(=O)Oc1cccc2ccccc12` the outcome was “inactive”.
With `CCSC(=O)N1CCCCCC1` the outcome was “inactive”.
`COc1ccc(-c2ccccc2)cc1NNC(=O)OC(C)C` was tested, and the outcome was “inactive”.
With `CC(C)=CC1C(C(=O)OCc2coc(Cc3ccccc3)c2)C1(C)C` (stereo unspecified) the outcome was “inactive”.
For `OC(c1ccc(Cl)cc1)(c1ccc(Cl)cc1)C(Cl)(Cl)Cl`, the AC50 was 50 µM (active).
With `COC(=O)NS(=O)(=O)c1ccc(N)cc1` the outcome was “inactive”.
For `CC(C)Oc1cccc(NC(=O)c2ccccc2C(F)(F)F)c1`, the outcome was “inactive”.
With `CS(=O)(=O)c1cc(C(F)(F)F)ccc1C(=O)c1cnoc1C1CC1` the outcome was “inactive”.
In the case of `CCOP(=O)(OCC)Oc1nc(Cl)c(Cl)cc1Cl`, the AC50 is reported as 74.9 µM (active).
In the case of `CCOP(=S)(OCC)Oc1nc(Cl)n(C(C)C)n1`, the AC50 is reported as 9.48 µM (active).
In the case of `CCOc1nc(F)cc2nc(S(=O)(=O)Nc3c(Cl)cccc3Cl)nn12`, the outcome is reported as “inactive”.
`COP(=S)(OC)SCn1nnc2ccccc2c1=O` was tested, and the outcome was “inactive”.
For `CNC(=O)N(C)c1nnc(C(C)(C)C)s1`, the outcome was “inactive”.
`Clc1nc(Cl)nc(Nc2ccccc2Cl)n1` was tested, and the outcome was “inactive”.
With `Nc1c(Cl)c(Cl)nc(C(=O)O)c1Cl` the outcome was “inactive”.
`Nc1c(Cl)c(F)nc(OCC(=O)O)c1Cl` was tested, and the outcome was “inactive”.
With `CC1(C)CCC(=Cc2ccc(Cl)cc2)C1(O)Cn1cncn1` (stereo unspecified) the outcome was “inactive”.
For `CSC(=O)c1c(C(F)F)nc(C(F)(F)F)c(C(=O)SC)c1CC(C)C`, the outcome was “inactive”.
With `CCCCC(C#N)(Cn1cncn1)c1ccc(Cl)cc1` (stereo unspecified) the outcome was “inactive”.
`O=C(O)c1c(Cl)ccc2cc(Cl)cnc12` was tested, and the outcome was “inactive”.
For `O=P(O)(O)CCCl`, the outcome was “inactive”.
For `Cc1cnc(C2=NC(C)(C(C)C)C(=O)N2)c(C(=O)O)c1` (stereo unspecified), the outcome was “inactive”.
With `CCOC(=O)C(C)OC(=O)c1cc(Oc2ccc(C(F)(F)F)cc2Cl)ccc1[N+](=O)[O-]` (stereo unspecified) the AC50 was 2.11 µM (active).
For `COC(=O)N(C(=O)N1CO[C@@]2(C(=O)OC)Cc3cc(Cl)ccc3C2=N1)c1ccc(OC(F)(F)F)cc1`, the AC50 was 40 µM (active).
With `CC1(C)C(C=C(Cl)Cl)C1C(=O)OC(C#N)c1cccc(Oc2ccccc2)c1` (stereo unspecified) the outcome was “inactive”.
In the case of `Cc1cc(C)nc(Nc2ccccc2)n1`, the outcome is reported as “inactive”.
With `O=c1n(Cl)c(=O)n(Cl)c(=O)n1Cl` the outcome was “inactive”.
With `CO/N=C(/C1=NOCCO1)c1ccccc1Oc1ncnc(Oc2ccccc2Cl)c1F` the AC50 was 15.4 µM (active).
With `COCC(=O)N(c1c(C)cccc1C)C(C)C(=O)OC` (stereo unspecified) the outcome was “inactive”.
In the case of `C=CCOC(=O)C(C)(C)OC(=O)c1cc(-n2c(=O)cc(C(F)(F)F)n(C)c2=O)ccc1Cl`, the outcome is reported as “inactive”.
`COC(=O)c1c(C(F)F)nc(C(F)(F)F)c(C2=NCCS2)c1CC(C)C` was tested, and the outcome was “inactive”.
In the case of `CN=C=S`, the outcome is reported as “inactive”.
`CC(C)NC(=O)N1CC(=O)N(c2cc(Cl)cc(Cl)c2)C1=O` was tested, and the AC50 was 14.4 µM (active).
`COc1cc(OC)nc(NC(=O)NS(=O)(=O)c2ncccc2OCC(F)(F)F)n1` was tested, and the outcome was “inactive”.
With `COP(=O)(OC)O/C(C)=C/C(=O)N(C)C` the outcome was “inactive”.
`CCOc1cc(C(C)(C)C)ccc1C1COC(c2c(F)cccc2F)=N1` (stereo unspecified) was tested, and the outcome was “inactive”.

Each compound was assayed on Alkaline Phosphatase, Placental (ALPP) gene, ALPP (gene 250) (assay: LTEA_HepaRG_ALPP: Life Technologies and Expression Analysis (LTEA) Assay for Alkaline Phosphatase, Placental (ALPP) gene using HepaRG (AID 2283468;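 for AC50: differentiated human HepaRG liver cells in serum-free induction medium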)). Conditions: mRNA level, 48 h; actives raise or lower the signal.
Outline: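 qRT-PCR readout of ALPP mRNA (Fluidigm TaqMan), normalized to ACTB/GAPDH/POLR2A, after 48 h chemical exposure of HepaRG cells; 8-point half-log series, top 100 uM, 0.5% DMSO vehicle. Bidirectional curve fit versus DMSO baseline.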
For `CNC(=O)Oc1cccc2ccccc12`, the outcome was “inactive”.
With `CCSC(=O)N1CCCCCC1` the outcome was “inactive”.
With `COc1ccc(-c2ccccc2)cc1NNC(=O)OC(C)C` the outcome was “inactive”.
With `CC(C)=CC1C(C(=O)OCc2coc(Cc3ccccc3)c2)C1(C)C` (stereo unspecified) the outcome was “inactive”.
`OC(c1ccc(Cl)cc1)(c1ccc(Cl)cc1)C(Cl)(Cl)Cl` was tested, and the outcome was “inactive”.
In the case of `COC(=O)NS(=O)(=O)c1ccc(N)cc1`, the outcome is reported as “inactive”.
In the case of `CC(C)Oc1cccc(NC(=O)c2ccccc2C(F)(F)F)c1`, the outcome is reported as “inactive”.
For `CS(=O)(=O)c1cc(C(F)(F)F)ccc1C(=O)c1cnoc1C1CC1`, the outcome was “inactive”.
`CCOP(=O)(OCC)Oc1nc(Cl)c(Cl)cc1Cl` was tested, and the outcome was “inactive”.
In the case of `CCOP(=S)(OCC)Oc1nc(Cl)n(C(C)C)n1`, the outcome is reported as “inactive”.
In the case of `CCOc1nc(F)cc2nc(S(=O)(=O)Nc3c(Cl)cccc3Cl)nn12`, the outcome is reported as “inactive”.
`COP(=S)(OC)SCn1nnc2ccccc2c1=O` was tested, and the outcome was “inactive”.
For `CNC(=O)N(C)c1nnc(C(C)(C)C)s1`, the outcome was “inactive”.
For `Clc1nc(Cl)nc(Nc2ccccc2Cl)n1`, the outcome was “inactive”.
With `Nc1c(Cl)c(Cl)nc(C(=O)O)c1Cl` the outcome was “inactive”.
In the case of `Nc1c(Cl)c(F)nc(OCC(=O)O)c1Cl`, the outcome is reported as “inactive”.
For `CC1(C)CCC(=Cc2ccc(Cl)cc2)C1(O)Cn1cncn1` (stereo unspecified), the outcome was “inactive”.
`CSC(=O)c1c(C(F)F)nc(C(F)(F)F)c(C(=O)SC)c1CC(C)C` was tested, and the AC50 was 49.8 µM (active).
`CCCCC(C#N)(Cn1cncn1)c1ccc(Cl)cc1` (stereo unspecified) was tested, and the outcome was “inactive”.
In the case of `O=C(O)c1c(Cl)ccc2cc(Cl)cnc12`, the outcome is reported as “inactive”.
For `O=P(O)(O)CCCl`, the outcome was “inactive”.
For `Cc1cnc(C2=NC(C)(C(C)C)C(=O)N2)c(C(=O)O)c1` (stereo unspecified), the outcome was “inactive”.
With `CCOC(=O)C(C)OC(=O)c1cc(Oc2ccc(C(F)(F)F)cc2Cl)ccc1[N+](=O)[O-]` (stereo unspecified) the outcome was “inactive”.
With `COC(=O)N(C(=O)N1CO[C@@]2(C(=O)OC)Cc3cc(Cl)ccc3C2=N1)c1ccc(OC(F)(F)F)cc1` the outcome was “inactive”.
For `CC1(C)C(C=C(Cl)Cl)C1C(=O)OC(C#N)c1cccc(Oc2ccccc2)c1` (stereo unspecified), the outcome was “inactive”.
For `Cc1cc(C)nc(Nc2ccccc2)n1`, the outcome was “inactive”.
For `O=c1n(Cl)c(=O)n(Cl)c(=O)n1Cl`, the outcome was “inactive”.
With `CO/N=C(/C1=NOCCO1)c1ccccc1Oc1ncnc(Oc2ccccc2Cl)c1F` the AC50 was 5.39 µM (active).
For `COCC(=O)N(c1c(C)cccc1C)C(C)C(=O)OC` (stereo unspecified), the outcome was “inactive”.
In the case of `C=CCOC(=O)C(C)(C)OC(=O)c1cc(-n2c(=O)cc(C(F)(F)F)n(C)c2=O)ccc1Cl`, the outcome is reported as “inactive”.
For `COC(=O)c1c(C(F)F)nc(C(F)(F)F)c(C2=NCCS2)c1CC(C)C`, the outcome was “inactive”.
In the case of `CN=C=S`, the outcome is reported as “inactive”.
With `CC(C)NC(=O)N1CC(=O)N(c2cc(Cl)cc(Cl)c2)C1=O` the outcome was “inactive”.
`COc1cc(OC)nc(NC(=O)NS(=O)(=O)c2ncccc2OCC(F)(F)F)n1` was tested, and the outcome was “inactive”.
For `COP(=O)(OC)O/C(C)=C/C(=O)N(C)C`, the outcome was “inactive”.
`CCOc1cc(C(C)(C)C)ccc1C1COC(c2c(F)cccc2F)=N1` (stereo unspecified) was tested, and the outcome was “inactive”.
